In PubChem BioAssay:
The source made the active and inactive calls.

How the values were obtained:
[1] = system: PRMT1 (protein arginine N-methyltransferase 1); experiment: small molecules binding arginine methyltransferase PRMT1 – biochemical, small-molecule microarray, 635 nm fluorescence, primary screen (AID 1088); settings: higher = more signal;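 note: binding of Prmt1 protein to compounds spotted on small-molecule microarray slides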
[2] = growth effects on S. cerevisiae YJM789 – YJM789 clinical isolate, OD600, 24 h, basal, primary screen (AID 1089); settings: higher = more signal, called active from +8 up or from −8 down;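 note: growth of clinical yeast isolate S. cerevisiae YJM 789 seeded 1000 cells per well; test concentration not given here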
[3] = S. pombe growth modifiers, basal conditions – strain 972, OD600, 24 h, no modulator, primary screen (AID 1090);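 note: basal condition with compound alone and no growth modifier present; test concentration not given here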; settings: S. pombe 972 growth, higher = more signal, called active from +8 up or from −8 down
[4] = budding yeast growth modifiers under rapamycin – strain BY4716, OD600, 96 h, primary screen (AID 1091); note: test concentration not given here; settings: S. cerevisiae BY4716 + rapamycin, higher = more signal, called active from +8 up or from −8 down
[5] = molecular target: Torsin-1A-interacting protein 2 (Homo sapiens) (UniProt Q8NFQ8); experiment: small molecules binding lysate-expressed LULL1 – cell lysate, human LULL1 lysate, 635/667 nm fluorescence, primary screen (AID 1092); settings: small-molecule microarray, hLULL1 lysate binding, 635 nm fluorescence; higher = more signal;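 note: probe is lysate of COS7 cells overexpressing human LULL1; score merges per-feature 667 nm fluorescence with signal-to-noise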
[6] = optical density change of DRC41 E. coli – strain DRC41, OD650, 24 h, E. coli filamentation project, primary screen (AID 1093);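 note: MC1000 strain lacking acrAB efflux and sulA so SOS filamentation is blocked; test concentration not given here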; settings: E. coli DRC41 growth, higher = more signal, called active from +8 up or from −8 down
[7] = probe aLefty2 binding to arrayed compounds – biochemical, biotinylated probe, 635/667 nm fluorescence, primary screen (AID 1094); settings: small-molecule microarray, higher = more signal;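 note: score merges spot fluorescence near 667 nm with spot signal-to-noise ratio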
[8] = system: Noggin (protein binding on small-molecule microarray); experiment: small molecules binding Noggin protein – biochemical, 635/667 nm fluorescence, primary screen (AID 1095); settings: 635 nm fluorescence, higher = more signal;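 note: score merges 667 nm feature fluorescence with signal to noise over triplicate slides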
[9] = molecular target: Neurogenic locus notch homolog protein 3 (Homo sapiens) (UniProt Q9UM47); experiment: small molecules binding NOTCH3 protein – biochemical, 635/667 nm fluorescence, primary screen (AID 1096); settings: small-molecule microarray, 635 nm fluorescence, higher = more signal
[10] = probe aEGFR binding to arrayed compounds – biochemical, biotinylated probe, 635/667 nm fluorescence, primary screen (AID 1097); settings: small-molecule microarray, higher = more signal;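 note: probe is a biotinylated anti-EGFR antibody binding compounds printed on slides; score combines fluorescence near 667 nm and signal to noise of each spot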

Chain of Neurogenic locus notch homolog protein 3 (Homo sapiens) (Q9UM47 whole entry, looked up): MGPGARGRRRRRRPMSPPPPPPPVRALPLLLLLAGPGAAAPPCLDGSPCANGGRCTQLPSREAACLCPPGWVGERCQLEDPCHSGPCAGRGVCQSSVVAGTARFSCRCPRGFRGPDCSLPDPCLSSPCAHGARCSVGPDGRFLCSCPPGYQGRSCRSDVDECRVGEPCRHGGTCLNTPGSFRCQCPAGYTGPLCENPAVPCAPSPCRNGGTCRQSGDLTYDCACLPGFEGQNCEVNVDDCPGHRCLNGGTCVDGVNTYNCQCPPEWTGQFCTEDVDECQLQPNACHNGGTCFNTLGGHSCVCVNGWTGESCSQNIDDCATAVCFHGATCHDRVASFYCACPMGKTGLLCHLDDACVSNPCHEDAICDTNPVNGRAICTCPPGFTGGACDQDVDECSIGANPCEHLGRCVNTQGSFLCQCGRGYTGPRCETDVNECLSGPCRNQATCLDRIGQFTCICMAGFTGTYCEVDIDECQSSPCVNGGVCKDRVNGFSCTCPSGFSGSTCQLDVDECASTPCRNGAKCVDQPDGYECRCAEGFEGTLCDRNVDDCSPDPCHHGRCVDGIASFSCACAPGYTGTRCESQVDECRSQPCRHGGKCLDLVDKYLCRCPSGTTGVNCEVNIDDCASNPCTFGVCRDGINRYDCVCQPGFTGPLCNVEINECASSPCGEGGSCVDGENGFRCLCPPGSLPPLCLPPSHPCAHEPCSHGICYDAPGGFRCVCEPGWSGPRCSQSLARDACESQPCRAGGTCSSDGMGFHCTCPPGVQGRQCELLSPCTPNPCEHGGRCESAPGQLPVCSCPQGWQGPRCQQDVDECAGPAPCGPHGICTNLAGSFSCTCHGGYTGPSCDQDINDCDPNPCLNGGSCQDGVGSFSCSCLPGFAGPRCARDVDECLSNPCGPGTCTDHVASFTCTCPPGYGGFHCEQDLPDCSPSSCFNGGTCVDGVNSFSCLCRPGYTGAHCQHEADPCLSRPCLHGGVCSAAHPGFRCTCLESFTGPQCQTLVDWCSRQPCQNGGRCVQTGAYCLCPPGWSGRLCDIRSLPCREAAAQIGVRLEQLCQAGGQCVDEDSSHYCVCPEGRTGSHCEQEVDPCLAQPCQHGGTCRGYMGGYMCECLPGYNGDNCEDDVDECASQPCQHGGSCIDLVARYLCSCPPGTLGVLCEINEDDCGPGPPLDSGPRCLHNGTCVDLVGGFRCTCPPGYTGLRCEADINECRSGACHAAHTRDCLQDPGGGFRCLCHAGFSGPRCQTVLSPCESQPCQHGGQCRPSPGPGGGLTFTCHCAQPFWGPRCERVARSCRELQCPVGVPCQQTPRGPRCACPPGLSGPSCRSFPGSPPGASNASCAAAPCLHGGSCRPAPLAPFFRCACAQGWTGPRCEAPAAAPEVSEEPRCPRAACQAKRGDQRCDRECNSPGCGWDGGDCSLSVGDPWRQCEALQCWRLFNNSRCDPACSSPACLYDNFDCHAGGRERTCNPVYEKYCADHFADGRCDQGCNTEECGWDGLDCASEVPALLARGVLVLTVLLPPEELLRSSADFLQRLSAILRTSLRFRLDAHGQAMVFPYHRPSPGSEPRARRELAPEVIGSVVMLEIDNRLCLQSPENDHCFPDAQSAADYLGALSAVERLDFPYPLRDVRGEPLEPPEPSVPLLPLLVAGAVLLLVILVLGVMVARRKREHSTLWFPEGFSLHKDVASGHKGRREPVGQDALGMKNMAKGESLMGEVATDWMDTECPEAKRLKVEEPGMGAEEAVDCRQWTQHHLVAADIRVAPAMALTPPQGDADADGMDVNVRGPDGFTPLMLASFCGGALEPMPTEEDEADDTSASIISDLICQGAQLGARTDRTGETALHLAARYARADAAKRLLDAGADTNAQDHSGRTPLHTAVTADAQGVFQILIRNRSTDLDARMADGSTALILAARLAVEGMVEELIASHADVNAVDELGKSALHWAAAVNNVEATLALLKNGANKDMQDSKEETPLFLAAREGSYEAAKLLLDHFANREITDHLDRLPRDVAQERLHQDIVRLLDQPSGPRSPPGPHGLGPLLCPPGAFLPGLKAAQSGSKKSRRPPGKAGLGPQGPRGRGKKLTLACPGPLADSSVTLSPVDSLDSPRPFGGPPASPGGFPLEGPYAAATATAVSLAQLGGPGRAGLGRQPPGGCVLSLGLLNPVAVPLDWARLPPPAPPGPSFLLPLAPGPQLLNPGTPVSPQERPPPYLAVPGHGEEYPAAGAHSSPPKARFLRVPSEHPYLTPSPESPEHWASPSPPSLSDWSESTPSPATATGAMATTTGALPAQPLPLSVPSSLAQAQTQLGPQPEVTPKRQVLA
Chain of Torsin-1A-interacting protein 2 (Homo sapiens) (Q8NFQ8 whole entry, looked up): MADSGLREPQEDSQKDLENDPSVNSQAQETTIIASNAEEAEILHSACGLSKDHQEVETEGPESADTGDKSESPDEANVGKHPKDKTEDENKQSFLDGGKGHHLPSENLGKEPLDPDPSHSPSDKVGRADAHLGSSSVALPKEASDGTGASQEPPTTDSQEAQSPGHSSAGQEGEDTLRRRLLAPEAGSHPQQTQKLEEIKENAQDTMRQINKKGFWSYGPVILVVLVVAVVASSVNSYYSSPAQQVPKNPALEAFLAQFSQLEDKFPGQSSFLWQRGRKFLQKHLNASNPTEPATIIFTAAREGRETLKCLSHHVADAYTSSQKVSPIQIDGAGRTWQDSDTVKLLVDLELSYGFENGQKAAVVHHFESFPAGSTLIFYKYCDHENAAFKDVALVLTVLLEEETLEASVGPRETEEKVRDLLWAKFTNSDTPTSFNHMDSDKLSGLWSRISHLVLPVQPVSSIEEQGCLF

Structure (SMILES) | composite z-score [1] | z-score [2] | z-score [3] | z-score [4] | composite z-score [5] | z-score [6] | composite z-score [7] | composite z-score [8] | composite z-score [9] | composite z-score [10]
COc1ccc(O[C@H]2C=C[C@@H](c3ccccc3)O[C@@H]2COC(=O)CCC(C)=NO[C@H](C)c2cn([C@@H]3COC[C@H]3O)nn2)cc1 | 1.53 | -0.88 (inactive) | -0.757 (inactive) | -0.56 (inactive) | 0.146 | 0.508 (inactive) | -0.181 | 0.525 | 0.942 | -0.148
COc1ccc(CCNC(=O)[C@@H]2c3ccccc3C(=O)N(c3ccc(C)cn3)[C@H]2c2ccc(CO)cc2)cc1 | 0.11 | -1.5 (inactive) | -0.436 (inactive) | -1.15 (inactive) | 3.23 | 0.604 (inactive) | 0.121 | -1.16 | -1.21 | -0.404
CN1C(=O)C2C=CC(C(O)c3ccc(Br)cc3)N(N(c3ccccc3)c3ccccc3)C2C1=O (stereo not given) | 0.289 | 0.351 (inactive) | 1.27 (inactive) | 2.27 (inactive) | 1.94 | -1.24 (inactive) | 0.238 | -0.482 | 0.585 | 0.146
Cc1ccc(F)cc1S(=O)(=O)N[C@@H]1CCN(Cc2ccc(CC(C)C)cc2)C1 | 0.446 | -25.8 (active) | -21.4 (active) | -4.49 (inactive) | 1.59 | -19.5 (active) | -0.192 | -0.0204 | -0.734 | -0.17
Cc1ccc(S(=O)(=O)N[C@@H]2COC(=O)[C@H](C)COC(=O)CC=C[C@H]2C)cc1 | -0.365 | 1.4 (inactive) | 1.05 (inactive) | 1.2 (inactive) | -0.366 | -0.234 (inactive) | -0.18 | 0.984 | 0.566 | -0.215
CC(C)C[C@@H]1NC(=O)[C@H]2C[C@@H](C(=O)O)[C@@H](c3ccc(O)cc3)N2C1=O | 0.879 | 0.634 (inactive) | -0.213 (inactive) | 1.83 (inactive) | 1.15 | 0.831 (inactive) | 0.449 | 0.4 | 0.436 | 0.0577
C[C@@H]1CC[C@H]2C(=O)O[C@H](COc3ccc(C(C)(C)C)cc3)CN2[C@H]1c1ccc(Br)cc1 | -0.59 | 1.55 (inactive) | 0.406 (inactive) | 1.4 (inactive) | -0.121 | -0.756 (inactive) | -0.291 | -0.273 | -0.428 | -0.122
O=C1[C@H]2[C@H]3[C@H](O)[C@H](O)CC(=NO[C@@H]4O[C@H](CO)[C@@H](O)[C@H](O)[C@H]4O)[C@H]3CC[C@H]2C(=O)N1C1CCCCC1 | 1.55 | -0.546 (inactive) | 0.506 (inactive) | -0.0694 (inactive) | 1.58 | 0.15 (inactive) | -0.0652 | 1.36 | 0.308 | -0.12
CC(CCN1CCc2nc(-c3ccccc3)c(-c3ccccc3)cc2C1)=NOC(C)CN1CCCCc2nc(C)c(C)cc21 (stereo not given) | 0.948 | -1.03 (inactive) | -3.01 (inactive) | -3.08 (inactive) | 1.53 | 0.74 (inactive) | -0.0813 | 0.454 | 0.905 | -0.0565
CC(=O)OC[C@H]1O[C@H](CCON=C(C)CCC(=O)OC[C@H]2O[C@H](C#Cc3ccccc3)C=C[C@@H]2Oc2ccc(C)cc2)C=C[C@@H]1OC(C)=O | 0.269 | -0.465 (inactive) | -0.0797 (inactive) | -0.579 (inactive) | 0.719 | 0.554 (inactive) | -0.181 | 0.465 | -0.0894 | 0.0567
COC(=O)[C@@H]1CC[C@H](C)[C@@H](c2ccc(C)cc2)N1C(=O)c1ccc(C=NOC(C)CN2CCCCc3nc(C)c(C)cc32)cc1 (stereo not given in full) | -0.066 | -0.632 (inactive) | -11.8 (active) | 0.325 (inactive) | -0.0101 | 0.829 (inactive) | -0.0332 | 0.149 | -0.145 | -0.0929
CCCNC(=O)OC[C@H]1O[C@H](CCON=C2[C@H]3CCn4c(=O)n(-c5ccccc5)c(=O)n4[C@H]3[C@H](O)[C@@H]3O[C@H]23)C=C[C@@H]1Oc1ccc(OC)cc1 | 0.615 | -0.285 (inactive) | 0.0063 (inactive) | -0.0824 (inactive) | 0.507 | 0.317 (inactive) | -0.234 | 0.388 | 0.242 | -0.253
CCOC(=O)CCN1C(=O)[C@H]2[C@H]3[C@H](O)[C@H](O)CC(=NNC(=O)OCc4ccc(OC)cc4)[C@@H]3CC[C@H]2C1=O | 0.372 | -0.162 (inactive) | 0.151 (inactive) | -0.3 (inactive) | 0.97 | 0.0856 (inactive) | -0.157 | 0.38 | 1.08 | -0.0986
CC(C)NC(=O)[C@@]1(c2ccc([N+](=O)[O-])cc2)CC(=O)N(CC23CC4CC(CC(C4)C2)C3)[C@@H]1c1ccc(CO)cc1I | 1.52 | 0.151 (inactive) | 0.168 (inactive) | 5.83 (inactive) | 2.53 | -0.525 (inactive) | 0.448 | 0.176 | 0.341 | 0.0743
[N-]=[N+]=Nc1ccccc1C[C@@]1(C(N)=O)N=C(c2ccc(OCCCO)cc2)O[C@@H]1c1ccccc1 | 0.683 | -0.501 (inactive) | -0.371 (inactive) | -0.481 (inactive) | 2.06 | 0.0722 (inactive) | 0.316 | -0.754 | 0.156 | -0.0455
O=C1[C@H]2[C@H]3[C@H](O)[C@H](O)CC(=NO[C@@H]4O[C@H](CO)[C@@H](O)[C@H](O)[C@H]4O)[C@@H]3CC[C@H]2C(=O)N1c1ccc(F)cc1F | -0.841 | -1.24 (inactive) | -0.114 (inactive) | -1.29 (inactive) | 0.245 | 0.645 (inactive) | -0.119 | 0.575 | 0.79 | -0.113
[N-]=[N+]=NCc1ccccc1C[C@]1(C(=O)NCc2ccccc2)N=C(c2ccc(OCCCO)cc2)O[C@H]1c1ccccc1N=[N+]=[N-] | 1.26 | 0.228 (inactive) | 1 (inactive) | 6.01 (inactive) | 3.17 | 0.368 (inactive) | 0.284 | 0.179 | 0.755 | 0.464
Cc1ccc(S[C@]2(C(=O)NCC(F)(F)F)CC(=O)N(Cc3ccccc3Cl)[C@@H]2c2ccc(CO)cc2I)cc1 | 1.33 | 0.294 (inactive) | -3.18 (inactive) | 1.06 (inactive) | 2.34 | 0.492 (inactive) | -0.0998 | -1.07 | -0.573 | -0.284
COC(=O)[C@@H]1CCCN1C(=O)[C@@H](C)CO | 0.177 | -1.12 (inactive) | -0.988 (inactive) | 0.258 (inactive) | 0.93 | -0.197 (inactive) | -0.152 | 0.415 | 0.753 | 0.0055
C=CC[C@]1(C(=O)NCc2ccccc2)N=C(c2ccc(OCCCO)cc2)O[C@H]1c1ccccc1 | 1.55 | 0.159 (inactive) | -0.46 (inactive) | 6.37 (inactive) | 3.28 | 0.568 (inactive) | -0.0238 | 0.119 | 0.778 | -0.137
O=C1CCCC=C1C(O)CCOCc1ccccc1 (stereo not given) | -0.195 | -0.385 (inactive) | -0.82 (inactive) | -1.15 (inactive) | -1.08 | -0.546 (inactive) | -0.224 | 0.355 | -0.834 | -0.0828
C[C@@H](c1ccccc1)N1C(=O)[C@H]2[C@H]3[C@H](O)[C@H](O)CC(=NNC(=O)OCc4ccccc4)[C@H]3CC[C@H]2C1=O | -0.26 | 0.547 (inactive) | 0.408 (inactive) | 0.698 (inactive) | 0.71 | 0.687 (inactive) | 0.2 | 0.124 | -0.246 | 0.229
CCCC[C@@H]1C[C@H]1[C@@H](NS(=O)(=O)c1cccc2cccnc12)c1ccc(-c2ccccc2)cc1 | -1.42 | 0.0994 (inactive) | 1.16 (inactive) | 0.676 (inactive) | 1.26 | -0.781 (inactive) | 0.0141 | -0.696 | 0.32 | -0.0728
COCCCNC(=O)[C@@]1(C)c2ccccc2C(=O)N(Cc2ccc(OC(F)(F)F)cc2)[C@H]1c1ccc(CO)cc1 | 0.289 | -0.0965 (inactive) | 0.203 (inactive) | -0.35 (inactive) | -0.0493 | 0.93 (inactive) | 0.134 | -0.598 | -0.519 | 0.146
O=C1C2=CC[C@H]3C(=O)N(Cc4ccc5c(c4)OCO5)C(=O)[C@H]3[C@H]2[C@H](O)[C@@H]2O[C@H]12 | -1.05 | -0.108 (inactive) | -0.682 (inactive) | -0.611 (inactive) | 0.24 | 0.347 (inactive) | -0.166 | 0.616 | 0.632 | 0.0083
CC(C)(C)N1C(=O)[C@H]2[C@H]3[C@H](O)[C@H](O)CC(=NO[C@@H]4O[C@H](CO)[C@@H](O)[C@H](O)[C@H]4O)[C@@H]3CC[C@H]2C1=O | 1.49 | -0.233 (inactive) | -0.113 (inactive) | -1.47 (inactive) | 1.97 | 0.637 (inactive) | -0.217 | 0.564 | 0.794 | -0.0229
CC=CC1=C(CO)[C@H](O)[C@H]2O[C@H]2[C@H]1O | 1.23 | 0.505 (inactive) | 0.317 (inactive) | 1.12 (inactive) | -0.0789 | 0.131 (inactive) | -0.24 | 0.834 | 0.67 | -0.0382
CC(C)c1ccc(NN2C(C(O)c3ccc4c(c3)OCO4)C=CC3C(=O)N(c4ccccc4)C(=O)C32)cc1 (stereo not given) | 1.21 | -0.0261 (inactive) | 0.0855 (inactive) | 0.599 (inactive) | 3.5 | 0.0026 (inactive) | 0.304 | 1.01 | 1.1 | -0.0845
Cc1cc2c(c(=O)o1)[C@H](O)[C@H]1O[C@H]1C2=O | 0.527 | 0.228 (inactive) | -4.24 (inactive) | -0.643 (inactive) | -0.186 | -1.02 (inactive) | -0.0569 | 0.651 | 0.312 | -0.0007
